In PubChem BioAssay (NCI):
The panel holds about 83,000 compounds, 20% with a hit somewhere; the sample as a whole holds those more often.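 Compound tested at a single concentration for 48 hours in 96-well plates; a percent growth value below 10 was scored as active.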 Calls of active or inactive are those of the source.

How the values were obtained:
Experiment in all cases: NCI-60 one-dose screen, 48 h (100 = growth as untreated, 0 = no growth, -100 = all killed)
[1] = system: NCI-H23 lung; conditions: 10 µM unless noted
[2] = system: NCI-H322M lung; conditions: 10 µM unless noted
[3] = system: HOP-62 NSCLC; conditions: 10 µM unless noted
[4] = system: NCI-H460 lung; conditions: 10 µM unless noted
[5] = system: HOP-92 NSCLC; conditions: 10 µM unless noted
[6] = system: A549/ATCC NSCLC; conditions: 10 µM unless noted
[7] = system: 786-0 renal; conditions: 10 µM unless noted
[8] = system: COLO 205 colon; conditions: 10 µM unless noted
[9] = system: NCI-H522 lung; conditions: 10 µM

Measured: growth

Cc1cc(=O)[nH]n1-c1cc(Cl)ccc1N
inactive: [1] 107% | [2] 112% | [3] 103% | [4] 113% | [5] 114% | [6] 105% | [7] 104% | [8] 103%

O=C1NC(=O)C(CSc2ccccc2)(c2ccccc2)N1 (centres undefined)
inactive: [1] 97.7% | [2] 86.5% | [3] 97.3% | [4] 118% | [5] 90.8% | [6] 92.4% | [7] 103% | [8] 98%

Oc1ccc2ccccc2c1C1NN=C(c2ccccc2)S1 (centres undefined)
inactive: [1] 35% | [2] 29.2% | [3] 28.8% | [5] 42.8% | [6] 18% | [8] 16.6%
active: [4] -27.8% | [7] 6.82%

CCCN1CCN(c2ccc3nc(-c4ccc5nc(-c6ccc(C(F)(F)F)cc6)[nH]c5c4)[nH]c3c2)CC1
active: [1] -77.1% | [2] -95.7% | [3] -62.6% | [4] -88.5% | [9] -43.4% | [7] -90.2%
inactive: [5] 63%

COc1ccc(-c2c(-c3cc4c(c(OC)c3OC)OCO4)noc2N)cc1
active: [8] -2.51%
inactive: [1] 42.5% | [2] 54.2% | [3] 35.7% | [4] 13.2% | [5] 15.3% | [6] 24.1% | [7] 38.4%

COc1cc2cc(Oc3ccc(NC(=O)Nc4cccc(C(F)(F)F)c4)cc3)c(C)nc2cc1OCCN1CCCCC1
active: [1] -75.4% | [2] -14.5% | [3] -68.8% | [4] -84.2% | [6] -56.2% | [7] -83.7% | [8] -74.9%
inactive: [5] 23.4%

CCC(=O)Nc1nnc(Cc2ccc(OC)c(OC)c2)s1
inactive: [1] 60.4% | [2] 24.9% | [5] 32.6% | [8] 28.2%
active: [3] -67.2% | [4] -43.7% | [6] -55% | [7] 9.21%

Fc1c[c-]c(-c2ccccn2)c(F)c1.Fc1c[c-]c(-c2ccccn2)c(F)c1.[Cl][Pt+].[Cl][Pt+].c1ccc([PH+](C[PH+](c2ccccc2)c2ccccc2)c2ccccc2)cc1
inactive: [2] 66.6% | [3] 20.9% | [6] 20.6% | [7] 31.8%
active: [1] -6.3% | [4] 8.7% | [5] 2.42% | [8] -65.2%

COc1cc(Cn2cc(F)c(=O)[nH]c2=O)cc(OC)c1
inactive: [1] 103% [50 µM] | [2] 99% [50 µM] | [3] 88.2% [50 µM] | [4] 103% [50 µM] | [5] 101% [50 µM] | [6] 102% [50 µM] | [7] 97.5% [50 µM] | [8] 117% [50 µM]

CCCCCn1c(=N)n(CC(O)COc2cccc(C)c2)c2ccccc21 (centres undefined)
inactive: [2] 14% | [3] 17.9% | [7] 32.6% | [8] 87.2%
active: [1] 7.8% | [4] 0.388% | [5] -10.9% | [6] 7.6%

COc1ccc(-c2cc(=O)oc3c4c(ccc23)OCN(Cc2ccc(F)cc2)C4)cc1
inactive: [1] 41.2% | [2] 75.9% | [3] 80% | [4] 61.8% | [5] 47.8% | [6] 69.6% | [7] 65.7% | [8] 64.2%

c1ccc(-c2n(Cc3ccc4ccccc4c3)c3ccccc3[n+]2Cc2ccc3ccccc3c2)cc1
active: [1] -20.9% | [2] 3.63% | [3] 4.19% | [4] -82.1% | [5] -40.4% | [6] 5.14% | [7] -94.8% | [8] -70.7%

Nc1cccc2c(=S)c3ccccc3[nH]c12
inactive: [1] 95.9% | [2] 92.1% | [3] 82.7% | [4] 95.7% | [5] 98.4% | [6] 108% | [7] 106% | [8] 114%

CC1CCCCN1S(=O)(=O)c1ccc(CN=C=S)cc1 (centres undefined)
inactive: [1] 97.1% | [2] 96.6% | [3] 108% | [4] 88.4% | [5] 60.8% | [6] 102% | [7] 55.9% | [8] 52.8%

O=c1[nH]c(-c2ccccn2)nc2sc3c(c12)CCCCCC3
active: [5] -2.86%
inactive: [1] 48.7% | [2] 46.8% | [3] 43% | [4] 15.9% | [6] 23.2% | [7] 46.1% | [8] 33%

CC[Si](CC)(CC)OC1[C@@H](O[Si](CC)(CC)CC)[C@@H](CNC(=O)NC)O[C@H]1n1cnc2c(NC(=O)Nc3ccccc3)ncnc21 (some centres undefined)
inactive: [1] 51.9% | [2] 96.3% | [3] 95.9% | [4] 24.8% | [5] 67.2% | [6] 68.5% | [7] 89.6% | [8] 99.1%

COc1ccc(-c2nc3sc(C)nn3c2-c2nc3cc(C)c(C)cc3[nH]2)cc1
inactive: [1] 93.9% | [2] 99.4% | [3] 91.8% | [4] 99.9% | [5] 87.9% | [6] 96.3% | [7] 98.4% | [8] 115%

CC(C)(C)[Si](C)(C)OC1[C@@H](CNC(=O)NC(=O)CCl)O[C@@H](n2cnc3c(N)ncnc32)[C@H]1O[Si](C)(C)C(C)(C)C (some centres undefined)
active: [1] -72.4% | [3] -60.1% | [4] -82.4% | [5] -79.2% | [6] -22.3% | [7] -55.4% | [8] -16.8%
inactive: [2] 111%

Cc1cc(=O)oc2c1ccc1oc(C(=O)c3ccccc3)c(C)c12
inactive: [1] 82.1% | [2] 112% | [3] 115% | [4] 85% | [5] 105% | [6] 93.8% | [7] 99.5% | [8] 93.5%

CC(C)OC1=C(Cl)C(=O)c2ccccc2C1=O
inactive: [1] 81.8% | [2] 95% | [3] 92.1% | [4] 103% | [5] 99.8% | [6] 102% | [7] 108% | [8] 97.7%

c1ccc2cc(-c3n(Cc4ccc5ccccc5n4)c4ccccc4[n+]3Cc3ccc4ccccc4n3)ccc2c1
active: [1] -16.5% | [2] 7.73% | [3] -7% | [4] -57.3% | [5] -31.6% | [6] 6.23% | [7] 5.11% | [8] -66.7%

Cc1c(C)n(CC(O)CNC2CCCCC2C)c2ccccc12 (centres undefined)
inactive: [2] 31.7% | [4] 11.2%
active: [1] -19.7% | [3] -71.3% | [5] -60% | [6] -31.4% | [7] -84.7% | [8] -84.7%

NS(=O)(=O)c1ccc(C(=O)N/N=C(\CS(=O)(=O)c2ccccc2)c2cc3cc(Br)ccc3o2)cc1
inactive: [1] 80.7% | [2] 103% | [3] 96% | [4] 96.3% | [5] 77.2% | [9] 80.2% | [7] 101%

Cc1ccccc1-n1nnc(C(=O)Nc2ccc(-c3ccccc3)cn2)c1C
inactive: [1] 38.1% [50 µM] | [2] 81.3% [50 µM] | [3] 93.7% [50 µM] | [4] 61.9% [50 µM] | [5] 74.3% [50 µM] | [7] 62.1% [50 µM] | [8] 40.2% [50 µM]

COc1ccccc1-n1c(SCc2cc(OC)c(OC)c(OC)c2)nc2ccc(Cl)cc2c1=O
inactive: [1] 36.1% | [2] 55.1% | [3] 51.8% | [4] 10.8% | [5] 42.9% | [6] 31.1% | [7] 51.1% | [8] 28%

CC(C)(C)[Si](C)(C)OC1[C@@H](COC(N)=O)O[C@@H](n2cnc3c(N)ncnc32)[C@H]1O[Si](C)(C)C(C)(C)C (some centres undefined)
inactive: [1] 87.9% | [2] 114% | [3] 95.7% | [4] 83.9% | [5] 55.3% | [7] 91.2% | [8] 103%

O=C1C=CC(=O)N1CCCCCCCCCCN1C(=O)C=CC1=O
active: [9] -60.7%
inactive: [1] 85.2% | [2] 109% | [3] 88.7% | [4] 96.1% | [6] 97.4% | [7] 88.7% | [8] 65.7%

COC(=O)/C=C1/CCC2C3CCC4=CC(=O)C(Br)CC4(C)C3C(=O)CC12C (centres undefined)
inactive: [1] 67.5% | [2] 115% | [3] 80.6% | [4] 59.3% | [5] 76.6% | [7] 83.8% | [8] 80.2%
